Screening data: PubChem, National Center for Advancing Translational Sciences (NCATS)
3T3 cytotox: NIH 3T3 cell cytotoxicity; Potency, µM (highest dose often 96.7 µM), for the others: top-dose activity change, negative = cytotoxicity, usual class: inhibitors; hit rate 4.3% among 94,000; NIH 3T3 viability, CellTiter-Glo ATP luminescence, 48-72 h; also: nearly all actives have a fitted effect of over 55% in size
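Cells were seeded at 400 per well, treated with pin-transferred compound, and kept 48 or 72 hr at 37 °C before CellTiter-Glo addition and luminescence imaging of cellular ATP.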
FLuc inh: inhibitors of firefly (Photinus pyralis) luciferase. P08659. purified P. pyralis luciferase, luminescence, biochemical. Potency, µM (titrated, usually from 115 µM), actives largely listed as inhibitors. hit rate 2.5% among 76,000. AID 1347043; also: nearly all actives have a fitted effect of over 65% in size
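FLuc 10nM, D-luciferin 10uM, ATP 10uM, Mg acetate 10mM, Tris acetate pH 7.5, Tween/BSA; cpd qHTS; enzyme added last; CCD luminescence.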
HEK293 tox: kills HEK 293 cells; HEK 293 viability, ATP luminescence (CellTiter-Glo), 48-72 h; Potency, µM (doses to about 115 µM), for inactives: top-dose activity change, negative = cytotoxicity, usual class: inhibitors; hit rate 6.6% among 94,000; also: nearly all actives have a fitted effect of over 60% in size
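HEK 293 cells at 250 cells/well were exposed to compounds by pintool transfer for 48 or 72 hr at 37 degree Celsius, 5% CO2. Viability was read as ATP-coupled luminescence with CellTiter-Glo after 10 min at room temperature.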
hNpr1 antagonist: blocks ANP-stimulated signaling of human Npr1 receptor. HEK293 hNpr1 GloSensor cGMP, ANP-stimulated luminescence. Potency, µM (titrated, usually from 46.3 µM), without a hit: at the highest dose activity change, negative = inhibition, actives largely listed as inhibitors. hit rate 1.6% among 76,000; calls by dose curve; also: nearly all actives have a fitted effect of over 60% in size
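HEK293 cells stably expressing human Npr1 and cGMP GloSensor pGS-40F, loaded 2 h with 2% GloSensor reagent, given compound 30 min at room temperature. Luminescence read before and 20 min after 0.1 nM hNppA.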
GPT2 inhibitor: inhibitors of human GPT2 alanine aminotransferase; AID 1671188; Potency, µM (doses to about 57.7 µM), for the others: at the top dose activity change, negative = inhibition, hits mostly inhibitors; Q8TD30; hit rate 0.25% among 100,000; Recombinant GPT2, coupled pyruvate oxidase/HRP Amplex Red fluorescence; also: nearly all actives have a fitted effect of over 60% in size
Target sequence (Q8TD30 whole entry, looked up): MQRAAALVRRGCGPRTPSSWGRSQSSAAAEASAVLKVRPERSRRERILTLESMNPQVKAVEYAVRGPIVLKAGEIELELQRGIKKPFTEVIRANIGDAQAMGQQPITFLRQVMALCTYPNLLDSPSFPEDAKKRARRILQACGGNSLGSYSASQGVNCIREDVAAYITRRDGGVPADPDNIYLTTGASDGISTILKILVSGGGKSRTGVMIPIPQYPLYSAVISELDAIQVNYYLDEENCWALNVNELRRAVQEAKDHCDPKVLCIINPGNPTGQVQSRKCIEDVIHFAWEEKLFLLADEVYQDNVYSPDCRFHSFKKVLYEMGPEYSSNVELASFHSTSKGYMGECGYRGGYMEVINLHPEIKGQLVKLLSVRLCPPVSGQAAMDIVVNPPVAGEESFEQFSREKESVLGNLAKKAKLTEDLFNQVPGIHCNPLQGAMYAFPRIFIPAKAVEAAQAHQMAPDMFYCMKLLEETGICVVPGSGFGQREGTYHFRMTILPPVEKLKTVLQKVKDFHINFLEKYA
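Fluorescence of coupled pyruvate oxidase/HRP/Amplex Red system (50uM Amplex, 30 min, dark) reports pyruvate formed by GPT2. Enzyme reaction: 10ng/uL GPT2, 2mM L-alanine, 250uM a-KG, 30 min room temperature, pH 7.5; 50uM AOA control.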
The depositor's hits bear a star; [ ] = another dose, or the depositor's remark. Shown are actives, neighbours in structure and some others; about 10% of the full set was active somewhere. Unless noted, calls follow the shape of the dose curve; as a rule, active = well fitted curve in the direction sought with a large enough effect; inconclusive = small, poorly fitted or top-dose-only effect, or another doubt; inactive = no such curve, though single readings can be large; an effect the other way counts as inactive or inconclusive. % is scaled to controls: 0 for no effect and ±100 for the full control effect; potency is read from the fitted curve at half-maximal effect.

`CN1CCN(c2cc(=O)c3ccnc(-c4ccc(CO)cc4)c3o2)CC1` gave 3T3 cytotox inconclusive, FLuc inh inactive, HEK293 tox inactive, hNpr1 antagonist 5%[70.6 µM] and GPT2 inhibitor -6%[88.5 µM].
Cc1cccc(OCC(=O)c2ccc3c(c2)N(CC(=O)N(C)Cc2ccccc2)C(=O)CO3)c1 was read as 3T3 cytotox inconclusive, FLuc inh inactive, HEK293 tox 22µM*, hNpr1 antagonist -1% and GPT2 inhibitor inactive.
`O[C@@H]1C[C@@H](c2nc(-c3ccc4c(c3)OCO4)no2)N(Cc2cc3ccccc3o2)C1` gave 3T3 cytotox -10%[174 µM], FLuc inh inconclusive, HEK293 tox inconclusive, hNpr1 antagonist 3%[70.6 µM] and GPT2 inhibitor 0%[88.5 µM].
For O=C(CCc1ccc(O)cc1)N[C@H]1CC[C@H](Nc2nccc(-c3cccnc3)n2)C1 the results were 3T3 cytotox 50µM*, FLuc inh inactive, HEK293 tox 40µM*, hNpr1 antagonist -12% and GPT2 inhibitor -24%.
`Cc1noc(C)c1-c1cc2c(cc(C)n2C)c(-c2cnn(C)c2)n1` gave 3T3 cytotox 40µM*, FLuc inh inactive, HEK293 tox inconclusive, hNpr1 antagonist -1%[70.6 µM] and GPT2 inhibitor -11%[88.5 µM].
`CNC(=O)c1cc(C)nc2onc(C3CCN(C(=O)c4cccnc4)C3)c12` (centres undefined) gave 3T3 cytotox -5% and HEK293 tox 3%.
For NC(=O)c1cccc(-c2cc(O)cc(OC(=O)NC3CCCCC3)c2)c1 the results were GPT2 inhibitor inactive.
`COc1ccc(Nc2ccnc(N3CCC(NC(=O)Cc4ccc(F)cc4)CC3)n2)cc1` gave 3T3 cytotox inconclusive, HEK293 tox 40µM* and GPT2 inhibitor inactive.
Cc1ccc(CN2CCC3(CC2)COc2ccccc2C(=O)N3)cc1 was read as 3T3 cytotox inconclusive, FLuc inh inactive, HEK293 tox 28µM*, hNpr1 antagonist -4% and GPT2 inhibitor 4%.
For CN(C(=O)c1ccc(C(F)(F)F)cc1)C1CCOc2ccccc21 (centres undefined) the results were 3T3 cytotox inconclusive, FLuc inh inactive, HEK293 tox inconclusive, hNpr1 antagonist 27%[70.6 µM] and GPT2 inhibitor 4%[88.5 µM].
`Cc1cccc(-c2cccc(CN3CCC(NC(=O)Cc4cccc(Cl)c4)CC3)c2)c1` gave 3T3 cytotox 14µM*, HEK293 tox 20µM* and GPT2 inhibitor inactive.
`CN1c2cc(C(=O)Nc3ccc(F)c(Cl)c3)ccc2C(=O)N2CCCCCC21` (centres undefined) gave 3T3 cytotox -24%, FLuc inh inconclusive, HEK293 tox inconclusive, hNpr1 antagonist -10% and GPT2 inhibitor inactive.
For O=C(c1cccs1)N1Cc2[nH]cnc2C[C@H]1c1nc(-c2ccc3ccccc3c2)no1 the results were 3T3 cytotox inconclusive, FLuc inh 28µM*, HEK293 tox -23%[172 µM], hNpr1 antagonist -1%[70.6 µM] and GPT2 inhibitor -13%[88.5 µM].
Screening COc1ccc(-c2noc([C@@H]3C[C@@H](O)CN3Cc3ncc[nH]3)n2)cc1 returned 3T3 cytotox -15%[138 µM], FLuc inh inconclusive, HEK293 tox -17%[172 µM], hNpr1 antagonist -23%[70.6 µM] and GPT2 inhibitor 1%[88.5 µM].
Screening COc1ccc(CC(=O)N(C)C2CCc3ccccc3C2)cc1 (centres undefined) returned 3T3 cytotox inconclusive, FLuc inh inactive, HEK293 tox inconclusive, hNpr1 antagonist -4%[70.6 µM] and GPT2 inhibitor 3%[88.5 µM].
Screening COc1cc(CNc2nccc3c(=O)cc(N4CCOCC4)oc23)cc(OC)c1 returned 3T3 cytotox 89µM*, FLuc inh inactive, HEK293 tox -14%[172 µM], hNpr1 antagonist -2%[70.6 µM] and GPT2 inhibitor 0%[88.5 µM].
NCCCCC(=O)N1CCOc2c(O)cc(-c3csc4ccccc34)cc2C1 was read as 3T3 cytotox 40µM*, FLuc inh inactive, HEK293 tox 32µM*, hNpr1 antagonist -29% and GPT2 inhibitor -6%.
